{
  "source": "PubChem BioAssay (EPA / NIEHS)",
  "note": "Inconclusive results are not listed. Active and inactive are the calls of the source. The calls were made as follows, unless noted: active = hit-call score of the fitted dose curve at least 0.9, where 1 is the maximum; inactive = score below 0.9.",
  "data": [
    {"target": "Retinoic acid receptor alpha (Homo sapiens) (UniProt P10276)", "sequence (P10276 whole entry, looked up, the tested form may be a part)": "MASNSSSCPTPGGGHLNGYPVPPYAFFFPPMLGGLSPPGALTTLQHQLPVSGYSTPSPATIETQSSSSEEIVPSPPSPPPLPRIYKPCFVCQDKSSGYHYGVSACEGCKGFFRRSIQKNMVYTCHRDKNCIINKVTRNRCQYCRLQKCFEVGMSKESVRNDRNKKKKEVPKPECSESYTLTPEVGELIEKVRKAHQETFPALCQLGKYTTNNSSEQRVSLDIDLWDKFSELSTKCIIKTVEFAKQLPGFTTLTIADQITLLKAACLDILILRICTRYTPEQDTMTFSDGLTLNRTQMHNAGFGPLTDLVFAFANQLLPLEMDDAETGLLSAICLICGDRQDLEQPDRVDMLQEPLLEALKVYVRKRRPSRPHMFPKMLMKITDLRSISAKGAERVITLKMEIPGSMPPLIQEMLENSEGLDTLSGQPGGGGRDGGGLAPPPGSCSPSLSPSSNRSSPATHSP", "test": "ATG_RARa_TRANS: Attagene TRANS-FACTORIAL HepG2 Assay for human Retinoic Acid Receptor alpha (RARa) (AID 2283005; active = hit-call score of the fitted dose curve at least 0.9, where 1 is the maximum)", "conditions": "not given", "summary_of_the_method": "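HepG2 cells transiently transfected with multiple reporter units expressing chimeric RARα-GAL4 fusion, with GAL4-UAS-driven reporters. After 24 h compound exposure, reporter mRNA induction quantified by RT-PCR and capillary electrophoresis with fluorescent labeling; gain-of-signal fitted relative to DMSO control.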", "values": [
      {"molecule": "O=C(NCNC(=O)NC1C(=O)NC(=O)N1CO)NC1C(=O)NC(=O)N1CO", "note": "(configuration not stated)", "outcome": "inactive"},
      {"molecule": "[N-]=[N+]=CC(=O)OC[C@H](N)C(=O)O", "outcome": "inactive"},
      {"molecule": "CCC1CCC(=O)O1", "note": "(configuration not stated)", "outcome": "inactive"},
      {"molecule": "CC(C)(O)C#N", "outcome": "inactive"},
      {"molecule": "CC(C)C#N", "outcome": "inactive"},
      {"molecule": "O=S(=O)(c1ccccc1)c1ccccc1", "outcome": "inactive"},
      {"molecule": "C[N+](C)=CCl", "outcome": "inactive"}
    ]},
    {"read-out": "not listed separately", "test": "BSK_3C_Proliferation: Cell Proliferation Assessment in the BioMAP Diversity Plus: 3C Assay (AID 2283006);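 as to AC50: potency may reflect either rise or fall in cell number versus DMSO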", "conditions": "primary human endothelial cells (HUVEC)", "summary_of_the_method": "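Read-out is total protein by SRB absorbance at 560 nm, taken as a proxy for relative cell number. Primary human umbilical vein endothelium cultured below confluence was dosed for 48 h, TCA-fixed and SRB-stained; curves were fitted bidirectionally versus DMSO.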", "values": [
      {"molecule": "O=C1C(Cl)=C(Cl)C(=O)C(Cl)=C1Cl", "AC50": "5.26 µM (active)"},
      {"molecule": "N#CCCCCC#N", "outcome": "inactive"},
      {"molecule": "CC(C)(c1cc(Cl)c(O)c(Cl)c1)c1cc(Cl)c(O)c(Cl)c1", "AC50": "15.2 µM (active)"},
      {"molecule": "COCC(=O)N(c1c(C)cccc1C)N1CCOC1=O", "outcome": "inactive"},
      {"molecule": "CC(C)CCCCCCCOP(=O)(Oc1ccccc1)Oc1ccccc1", "AC50": "10.1 µM (active)"},
      {"molecule": "C=CCN(CC=C)C(=O)C(Cl)Cl", "outcome": "inactive"},
      {"molecule": "c1ccc(Nc2ccc3ccccc3c2)cc1", "AC50": "23.6 µM (active)"},
      {"molecule": "Cc1ccc(OP(=O)(Oc2ccc(C)cc2)Oc2ccc(C)cc2)cc1", "note": "(tested in a mixture with another compound)", "AC50": "7.47 µM (active)"},
      {"molecule": "O=S(=O)(c1ccccc1)c1ccccc1", "outcome": "inactive"},
      {"molecule": "CC(=O)/C=C/c1ccccc1", "AC50": "23.2 µM (active)"}
    ]}
  ]
}
